Experimental data: PubChem BioAssay

What was measured:
PEG-3 [1] = molecular target: PEG-3 (UniProt Q6IN02); test: Peg3 promoter luciferase inhibitors, potency, dose response, cell-based, HeLa, CREF/GAPDH counter-screen panel (AID 624167); details: CREF/GAPDH counter-screens; HeLa PEG-Prom luciferase reporter, overnight, run 1, dose range 1, at 100 µM (top of the series) unless noted
PEG-3 [2] = molecular target: PEG-3 (UniProt Q6IN02); test: as above; details: CREF/GAPDH counter-screens; HeLa PEG-Prom luciferase reporter, overnight, run 2, dose range 1, at 100 µM (top of the series) unless noted

PEG-3, sequence (Q6IN02 whole entry, looked up): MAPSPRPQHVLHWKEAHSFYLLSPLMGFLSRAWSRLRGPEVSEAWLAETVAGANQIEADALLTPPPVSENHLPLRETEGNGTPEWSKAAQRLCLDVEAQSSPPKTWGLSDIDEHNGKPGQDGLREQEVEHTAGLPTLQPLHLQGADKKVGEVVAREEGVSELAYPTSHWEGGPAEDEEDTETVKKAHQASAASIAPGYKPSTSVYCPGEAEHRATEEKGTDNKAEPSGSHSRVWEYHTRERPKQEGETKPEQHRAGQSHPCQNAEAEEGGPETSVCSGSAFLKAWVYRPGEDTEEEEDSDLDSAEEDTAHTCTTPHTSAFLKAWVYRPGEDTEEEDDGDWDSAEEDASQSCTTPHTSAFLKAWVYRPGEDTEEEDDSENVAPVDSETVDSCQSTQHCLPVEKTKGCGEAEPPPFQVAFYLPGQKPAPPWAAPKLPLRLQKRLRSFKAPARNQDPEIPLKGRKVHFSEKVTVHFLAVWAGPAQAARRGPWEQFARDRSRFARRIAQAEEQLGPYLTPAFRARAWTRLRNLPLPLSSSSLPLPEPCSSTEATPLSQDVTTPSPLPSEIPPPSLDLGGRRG

Structure (SMILES)	inhibition (PEG-3 [1]) [%]	inhibition (PEG-3 [2]) [%]
COc1ccc(CN2CCN(C(=O)c3cc(-c4cccnc4)nc4ccc(Cl)cc34)CC2)c(OC)c1OC	74.9	83
O=C(CCN1C(=O)/C(=C/c2ccc(F)cc2)SC1=S)N[C@@H](CO)Cc1ccccc1	36.9	72
COc1ccc2nc3n(c(=O)c2c1)-c1cc2ccccc2cc1C(=O)NC3Cc1ccc(O)cc1 (stereo not drawn)	86.9	98.8
O=C(NC(c1ccc(F)cc1)c1ccc2ccccc2n1)C1CCN(Cc2cccc(C(F)(F)F)c2)CC1 (stereo not drawn)	91.2	94.1
CC(=O)Nc1ccc(S(=O)(=O)N(Cc2cccnc2)Cc2cc3ccccc3[nH]c2=O)cc1	11.2	-18.5
COc1cc(/C=C/c2ccc3cccc(O)c3n2)ccc1O	92.4	99.9
CN1CCC(NC(=O)c2cc(-c3cccc(Br)c3)nc3ccccc23)CC1	100	101
CCN(CC)CCNc1cccc2sc3ccccc3c(=O)c12	94.6	95.9
COc1cc(NC(=O)Nc2nc(C(N)CCc3ccccc3)cs2)cc(OC)c1OC (stereo not drawn)	99.2	97.7
CCC(=O)NC(c1cccs1)c1cc([N+](=O)[O-])c2cccnc2c1O (stereo not drawn)	100	101
CC(NNC(=S)N1CCN(c2ccccn2)CC1)c1nccc2ccccc12 (stereo not drawn)	98.7	99.9
C=CCN=C1NN=C(c2cc(C)n(CC=C)c2C)CS1	93.6	97.6
Cc1cc2c(c(/C=C/C(=O)c3ccccc3)c1)OC1(C=C2)Oc2ccccc2C(=O)N1C (stereo not drawn)	102	101
CCOC(=O)CN(C(=O)CSc1nnc2c(n1)[nH]c1ccc(F)cc12)c1ccccc1	99.9	99.2
Cc1ccc(C(=O)N2CCN(c3ccc([N+](=O)[O-])c(NCc4cccnc4)c3)CC2)cc1	48.8	47.4
c1ccc(C[C@H]2CNCCN2CCCCC2CCCCC2)cc1	102	101
COCOCCn1cc(CN2CCS(=O)(=O)N(Cc3ccc(-c4ccc(Cl)c(Cl)c4)cc3)C(C(C)C)C2=O)nn1 (stereo not drawn)	92.6	97.8
Cc1ccc2cc3c(N)c4c(C)ccc(C)c4nc3nc2c1	94.6	93.7
COc1ccc(-c2ccc3[nH]c4c(c3c2)CCN2C[C@@H]([C@H](C)O)[C@@H](N(C)C(=O)Nc3cc(Cl)cc(Cl)c3)C[C@@H]42)cc1	96.3	96.5
CC(C)CC1C(=O)N(Cc2cn(CCC3OCCO3)nn2)CCS(=O)(=O)N1Cc1ccc(-c2ccc(F)cc2)cc1 (stereo not drawn)	98.1	93.8
COC(=O)c1ccc(CNC(=O)Cn2cnc3c(NCc4ccccc4)ncnc32)cc1	97.3	74.3
CN(C)CCc1cc2c(c3c1ccc1ccccc13)OCO2	98.3	99.1
Cc1cccc(CN2C(=O)[C@H]3Cc4c([nH]c5ccccc45)C(C)(C)N3C2=O)c1	97.5	101
NC(=O)c1nsc(C(=O)N(c2ccccc2F)C(C(=O)NCc2ccccc2)c2ccc(O)cc2)c1N (stereo not drawn)	98.6	99.3
